What is called AC50 is the concentration at which the activity in the assay is half-maximal. Broadly, the viability is a read-out of living cells in per cent, often relative to untreated cells.

Records with an inconclusive call do not appear. Calls of active or inactive are those of the source.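 The calls were made as follows, unless noted: active = normalized viability below 100% at a tested concentration; inactive = the rest.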

A short description of assay [1]: growth inhibition of DIPG glioma cells, dose response, cell-based, SU-DIPG-XIII, MIPE5.0, CellTiter-Glo, qHTS (AID 1347064; cut-off not given, nearly all actives have AC50 up to about 23 µM). The conditions noted are these: SU-DIPG-XIII viability, CellTiter-Glo ATP luminescence.
Assay [2] in a line: viability loss in pontine glioma line – cell-based, SU-DIPG-XXV, MIPE5.0, CellTiter-Glo, qHTS, dose response (AID 1347065; cut-off not given, nearly all actives have AC50 up to about 26 µM;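 also: cells exposed to compound for 48 hours before ATP readout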). The following applies: CellTiter-Glo ATP luminescence.
Assay [3] can be described thus: JHH-DIPG-1 glioma cell viability, MIPE5.0 library, CellTiter-Glo luminescence, qHTS (AID 1347067; cut-off not given, nearly all actives have AC50 up to about 26 µM;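 also: cells exposed to compound for 48 hours before readout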). The following applies: JHH-DIPG-1 glioma viability, CellTiter-Glo ATP luminescence. (In ATP-based viability assays light output follows the ATP content of the culture.)
The nature of assay [4]: SU-DIPG-XXV glioma cell viability, MIPE5.0 library, qHTS (AID 1347068; cut-off not given, nearly all actives have IC50 up to about 30 µM). A general note: qHTS replaces the single test concentration by a dilution series.
A short description of assay [5]: growth inhibition of DIPG glioma cells, dose response, cell-based, SU-DIPG-IV, MIPE4.0, CellTiter-Glo, qHTS (AID 1347063; cut-off not given, nearly all actives have AC50 up to about 30 µM;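 also: compound exposure lasted 48 hours before the viability readout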). The conditions noted are these: SU-DIPG-IV viability, CellTiter-Glo ATP luminescence.
Assay [6] can be described thus: sensitizers of A549 cells to miR-34 induction, primary screen, imaging, A549 dox-inducible miR-34, nuclei and caspase counts (AID 1347080;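 active = compounds whose cell count with miR-34 switched on is under 0.7 times the count with it off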). The following applies: A549 miR-34 inducible, Hoechst nuclei count, 48 h.
A short description of assay [7]: survival rescue of mitochondrial mutant cells in low glucose, primary screen, MELAS cybrids, Rieske KO mouse fibroblasts, CellTiter-Glo (AID 1508586;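 active = mean z-score across replicates of 1.96 or higher in either the MELAS or the Rieske mutant cell line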;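 also: z relative to plate mean and SD of compound and empty wells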).
Assay [8] is described as follows: ovarian cancer cell viability with rucaparib, profiling panel, oncology-focused library, rucaparib conditional (AID 1508598). The following applies: patient-derived ovarian cancer cells, CellTiter-Glo viability, 144 h, stronger effect = lower value.
The mark [9] stands for this setting: stronger effect = lower value, cell number ratio, induced over uninduced.
The mark [10] stands for this setting: measured here: relative caspase fold change +Dox/-Dox.
The mark [11] stands for this setting: measured here: total cells with miR-34 induction, stronger effect = lower value.
Where [12] appears, read: measured here: total cells without miR-34 induction.
Setting [13] is: MELAS cybrid survival, CellTiter-Glo 48 h, stronger effect = higher value.
The mark [14] stands for this setting: Rieske KO mouse fibroblast survival, CellTiter-Glo 72 h.

As to `CC(=O)N1N=C(c2ccc(N)cc2)c2cc3c(cc2C[C@H]1C)OCO3`, the compound was classed as inactive in assay [1], in assay [2], in assay [3] and in assay [4].

On to `CCNC(=O)CC1N=C(c2ccc(Cl)cc2)c2cc(OC)ccc2-n2c(C)nnc21` (stereo not given), for which the half-maximal activity concentration (AC50) in assay [5] was 16.6 µM (active). In addition, the compound was classed as inactive in assay [1], in assay [2], in assay [3] and in assay [4]. For the same compound, the fold change in assay [6] (setting [9]) was 0.886 (inactive); in assay [6] (setting [10]), 0.522. Moreover, the cell count in assay [6] (setting [11]) amounted to 5810; in assay [6] (setting [12]), 6550. Moreover, the z-score is 0.755 (inactive) in assay [7] (setting [13]) and -2.99 in assay [7] (setting [14]).

`C[C@]12CCC3c4ccc(OC(=O)N(CCCl)CCCl)cc4CCC3C1CC[C@@H]2O` (stereo not given in full): the results for the fold change in assay [6] (stronger effect = lower value) and in assay [6] (setting [10]) were 1.19 (inactive) and 0.867, respectively. Besides, the figures for the cell count in assay [6] (setting [11]) and in assay [6] (setting [12]) were 2030 and 1700, respectively.

Turning to `O=S(=O)(CC1CS1)c1ccc(Oc2ccccc2)cc1` (stereo not given), the AC50 was 20.9 µM (active) in assay [5] and 23.5 µM (active) in assay [3]. The call in assay [4] was inactive. Also, the fold change was 0.961 (inactive) in assay [6] (setting [9]) and 0.577 in assay [6] (setting [10]). Besides, the cell count was found to be 8270 in assay [6] (setting [11]) and 8600 in assay [6] (setting [12]). In addition, the z-score in assay [7] (setting [13]) is -0.354 (inactive); in assay [7] (setting [14]) it was -1.56. Further, the viability in assay [8] (at 0.000305 µM, OCI-C5x cells, with rucaparib 10 µM, 100% = cells with rucaparib alone) was 114% (inactive); in assay [8] (at 0.000305 µM, OCI-C5x cells, without rucaparib), 110% (inactive); in assay [8] (at 0.000305 µM, OCI-P5x cells, with rucaparib 20 µM, 100% = cells with rucaparib alone), 95.3% (active); in assay [8] (at 0.000305 µM, OCI-P5x cells, without rucaparib), 95.4% (active); in assay [8] (at 0.00122 µM, OCI-C5x cells, with rucaparib 10 µM, 100% = cells with rucaparib alone) it was 112% (inactive); in assay [8] (at 0.00122 µM, OCI-C5x cells, without rucaparib), 111% (inactive). Moreover, the viability in assay [8] (at 0.00122 µM, OCI-P5x cells, with rucaparib 20 µM, 100% = cells with rucaparib alone) is 98.5% (active); in assay [8] (at 0.00122 µM, OCI-P5x cells, without rucaparib) it was 92.4% (active); in assay [8] (at 0.00488 µM, OCI-C5x cells, with rucaparib 10 µM, 100% = cells with rucaparib alone), 121% (inactive); in assay [8] (at 0.00488 µM, OCI-C5x cells, without rucaparib), 102% (inactive); in assay [8] (at 0.00488 µM, OCI-P5x cells, with rucaparib 20 µM, 100% = cells with rucaparib alone), 89.9% (active); in assay [8] (at 0.00488 µM, OCI-P5x cells, without rucaparib) it was 97.6% (active). Besides, the viability in assay [8] (at 0.0195 µM, OCI-C5x cells, with rucaparib 10 µM, 100% = cells with rucaparib alone) is 122% (inactive); in assay [8] (at 0.0195 µM, OCI-C5x cells, without rucaparib), 112% (inactive); in assay [8] (at 0.0195 µM, OCI-P5x cells, with rucaparib 20 µM, 100% = cells with rucaparib alone), 91% (active); in assay [8] (at 0.0195 µM, OCI-P5x cells, without rucaparib) it was 94.3% (active); in assay [8] (at 0.0781 µM, OCI-C5x cells, with rucaparib 10 µM, 100% = cells with rucaparib alone) it was 121% (inactive); in assay [8] (at 0.0781 µM, OCI-C5x cells, without rucaparib), 102% (inactive). Also, the viability was 85.3% (active) in assay [8] (at 0.0781 µM, OCI-P5x cells, with rucaparib 20 µM, 100% = cells with rucaparib alone); 91.2% (active) in assay [8] (at 0.0781 µM, OCI-P5x cells, without rucaparib); 120% (inactive) in assay [8] (at 0.313 µM, OCI-C5x cells, with rucaparib 10 µM, 100% = cells with rucaparib alone); 101% (inactive) in assay [8] (at 0.313 µM, OCI-C5x cells, without rucaparib); 84.7% (active) in assay [8] (at 0.313 µM, OCI-P5x cells, with rucaparib 20 µM, 100% = cells with rucaparib alone); 93.5% (active) in assay [8] (at 0.313 µM, OCI-P5x cells, without rucaparib). Besides, the viability in assay [8] (at 1.25 µM, OCI-C5x cells, with rucaparib 10 µM, 100% = cells with rucaparib alone) was 117% (inactive); in assay [8] (at 1.25 µM, OCI-C5x cells, without rucaparib), 111% (inactive); in assay [8] (at 1.25 µM, OCI-P5x cells, with rucaparib 20 µM, 100% = cells with rucaparib alone), 79% (active); in assay [8] (at 1.25 µM, OCI-P5x cells, without rucaparib) it was 82.1% (active); in assay [8] (at 5 µM, OCI-C5x cells, with rucaparib 10 µM, 100% = cells with rucaparib alone) it was 108% (inactive); in assay [8] (at 5 µM, OCI-C5x cells, without rucaparib), 110% (inactive). Moreover, the viability was 80.3% (active) in assay [8] (at 5 µM, OCI-P5x cells, with rucaparib 20 µM, 100% = cells with rucaparib alone) and 81.4% (active) in assay [8] (at 5 µM, OCI-P5x cells, without rucaparib).

As to `CC(C)(NC(=O)O[C@@H]1CN2CCC1CC2)c1csc(-c2ccc(F)cc2)n1`, the result in assay [1], in assay [2], in assay [3] and in assay [4] was inactive.

For the compound `CC1(C)C(=O)N(c2ccc(C#N)c(C(F)(F)F)c2)C(=S)N1Cc1ccc(-c2cn[nH]n2)cc1`, the result in assay [4] was inactive.
